About 2,700 (4%) of roughly 68,000 compounds showed an effect of 50% or more. This is one part of a sample in which strong results are shown more often than they occur.

The subject of the experiment is Plasmodium berghei. The experiment is described as follows: Screen against P. berghei liver stage (PbLuc), transformed with Luciferase, at 2uM. The format is functional, HepG2. The following applies: tested at 2 uM.
For the compound `Cc1cc(C)n(CC2CCCCN2CC(=O)N(C)Cc2ccco2)n1` (stereo not drawn), the INHIBITION is listed as 40.82%.
In the case of `CNc1cncc(C2CCCN2S(=O)(=O)c2ccccc2F)n1` (stereo not drawn), the INHIBITION came out at 29.89%.
On to `CCOC(=O)N1CCN(c2nc(NCCCO)c3ccccc3n2)CC1`, for which the INHIBITION is recorded as 7.14%.
Turning to `Cc1noc(C)c1S(=O)(=O)NC(=O)COc1ccc(C(C)C)cc1`, the INHIBITION is recorded as 19.71%.
In the case of `CCC(NCc1ccccc1)c1ccccc1OCC(=O)NC` (stereo not drawn) it was -3.09%; in that of `CCc1nc(CN2CCN(C(=O)c3csnn3)CC2)cs1`, 32.64%; in that of `CNC(=O)c1sccc1S(=O)(=O)NC`, 31.27%.
Regarding `COc1ccccc1N1CCN(C(=O)c2ccoc2)CC1`, the INHIBITION came out at -2.44%.
In the case of `c1csc(-c2nc(CN3CCOC(Cn4cccn4)C3)co2)c1` (stereo not drawn) it was -25.44%; in that of `CCc1ccc(CN(C)Cc2nc(-c3cnccn3)no2)nc1`, -16.76%; in that of `Cc1cc(C(=O)NCc2c(C)nn(C)c2C)nc(N2CCOCC2)n1`, -68.8%.
On to `CCc1cc(NCCCC2CCOC2)n2nccc2n1` (stereo not drawn), for which the INHIBITION is -3.6%.
Consider `COc1ccc(C(=O)NCCCNc2ncccn2)cc1F`, for which the INHIBITION is recorded as 5.28%.
Consider `Cc1ccc(C(=O)N2C[C@H](NS(C)(=O)=O)[C@@H](C(C)C)C2)cc1F`, for which the INHIBITION was found to be -43.88%.
For `CC(C)OCCN(Cc1cccc(O)c1)C1CCC(O)CC1` (stereo not drawn), the INHIBITION was 11.78%.
Consider `COc1c(C)cnc(CN2CCCC2c2noc(C)n2)c1C` (stereo not drawn), for which the INHIBITION worked out at 4.87%.
`O=C(COCc1ccccc1)N1CCC(OCc2cccnc2)CC1`: the INHIBITION came to 34.34%.
Consider `CCn1c(C2CCN(C(=O)c3cc(Cl)no3)CC2)nn(C)c1=O`, for which the INHIBITION amounted to 13.76%.
Turning to `CCn1[nH]c(C)c2c(C(F)(F)C(F)(F)F)cc(=O)nc1-2`, the INHIBITION is on record as 1.01%.
For the compound `COc1c(CNCc2ccnc(N(C)C)c2)c(C(C)C)nn1C`, the INHIBITION is reported as 18.85%.
In the case of `Cc1ccc2c(c1)c(CNC(=O)C1CCN(CC(N)=O)CC1)nn2C` it was 58.53%; in that of `Cc1nc(C)n(CC2CN(Cc3ccccc3OC(C)C)CCO2)n1` (stereo not drawn), -3.06%.
On to `CC(C)c1ccc(CN2CCN(C(=O)c3cc(C4CC4)[nH]n3)CC2)cc1`, for which the INHIBITION worked out at 38.87%.
With `CN1CCCN(C(=O)c2ccnn2-c2ccc3ccccn23)CC1`, the INHIBITION was -25.2%.
As for `COc1ccc(CS(=O)(=O)CC(=O)NCC2CC2)cc1F`, the INHIBITION is on record as 29.89%.
As for `Cc1ncsc1-c1nc(Cc2cccs2)nn1C1CCN(C)CC1`, the INHIBITION was 43.44%.
With `CCN(CC)c1ncc(CNCC2CCCn3ccnc32)s1` (stereo not drawn), the INHIBITION came to -6.64%.
The value for `CN1CCN(Cc2cn3c(n2)CN(C2CCOCC2)CC3)CC1` was 20.01%; that for `OCC1(O)CCN(Cc2ccc(C3CCCCO3)o2)CC1` (stereo not drawn) was 61.27%; that for `Cc1nn(C)c(N2CCOCC2)c1CNCc1ccc2c(c1)OCO2` was 18.01%.
`Cc1ccc(C(=O)N2CCc3ncnc(C)c3CC2)o1`: the INHIBITION is reported as 32.97%.
As to `Cc1nn(CCC#N)c(C)c1CCC(=O)N(C)Cc1ccsc1`, the INHIBITION is 35.84%.
As to `c1cncc(-c2noc(CN3CCCC3Cn3cccn3)n2)c1` (stereo not drawn), the INHIBITION is listed as 5.59%.
`NC(=O)C(NC1CCN(CC2CCCCC2)CC1)c1ccccc1` (stereo not drawn): the INHIBITION is recorded as 15.27%.
In the case of `Cc1ccc(-c2cc(CNC(=O)N3CCC(O)CC3)on2)cc1`, the INHIBITION is on record as -5.7%.
In the case of `CCn1cnnc1C1CCN(C(=O)c2ccccc2OC)CC1`, the INHIBITION came out at -45.23%.
Regarding `O=C(NCCc1nnc2n1CCCCC2)N1CCC2(CCCC2)CC1`, the INHIBITION amounted to 55.36%.
`Cc1ccc(CNC(C)c2ccc3[nH]c(=O)[nH]c3c2)s1` (stereo not drawn): the INHIBITION turned out to be 74.87%.
For `Cc1noc(C(C)N2CCN(Cc3nnc(C4CC4)o3)CC2)n1` (stereo not drawn), the INHIBITION was -4.99%.
On to `COc1ccc(F)cc1-c1ccccc1CC1(C(=O)O)CCOCC1`, for which the INHIBITION was 53.95%.
For the compound `Cc1cccc(-c2noc(CN3CCCC(Cn4cncn4)C3)n2)c1` (stereo not drawn), the INHIBITION was 54.85%.
Turning to `CC(c1ccco1)N(C(=O)COc1ccc(C#N)cc1)C1CC1` (stereo not drawn), the INHIBITION was found to be 41.03%.
The value for `Cn1c(C(=O)N2CC[C@@]3(O)CCCC[C@H]3C2)cc2ccccc21` was 5.04%; that for `COCCN1CCN(CCCS(=O)(=O)N(C)C)CC1C` (stereo not drawn) was 25.35%.
On to `Cc1cc(C(=O)N2CCN(C(=O)CCC3CCCCC3)CC2)n(C)n1`, for which the INHIBITION is given as 74.44%.
The value for `CC(NC(=O)N1CCN(c2cccs2)CC1)c1ccc(C#N)cc1` (stereo not drawn) was 16.79%.
Turning to `COc1ccccc1CN1CC[C@H]2C[C@@H](C(=O)N3CCCC3)O[C@H]2C1`, the INHIBITION stood at 52.4%.
Turning to `Cc1ncccc1C(=O)Nc1cccc(C[S+](C)[O-])c1C` (stereo not drawn), the INHIBITION is 31.58%.
Regarding `CCCN(CCO)C(=O)C1CCC(=O)N(Cc2ccc(Cl)cc2)C1` (stereo not drawn), the INHIBITION stood at -49.57%.
Consider `NCCn1cc(C(=O)NCc2ccccc2Cn2cccn2)nn1`, for which the INHIBITION was found to be 62.3%.
Consider `COCCC1COC2(CCN(C(=O)c3ccsc3)CC2)C1` (stereo not drawn), for which the INHIBITION stood at 56.71%.
Regarding `CN1CCN2C(=O)N(C3CCOCC3)C[C@H]2C1`, the INHIBITION was found to be 52.36%.
In the case of `CCN1CCC(NC(=O)CN2CCCC2Cn2nc(C)nc2C)CC1` (stereo not drawn) it was -2.82%; in that of `O=C(NCC1CCOC1)c1csc(Cc2ccccc2)n1` (stereo not drawn), 28.14%.
Consider `CSCC[C@H](N)c1nnc(SCc2cc(C)ccc2C)o1`, for which the INHIBITION is recorded as 17.15%.
As to `CCN(CC)c1ncc(Cl)c(C(=O)NC2CCc3nccn3C2)n1` (stereo not drawn), the INHIBITION was 59.56%.
Consider `Cc1cc(C)n(C2CN(Cc3noc(-c4ccccc4)n3)C2)n1`, for which the INHIBITION was 1.34%.
On to `CCNC(=O)[C@@H]1C[C@H](NC(=O)Cn2ccnc2)CN1Cc1ccsc1`, for which the INHIBITION is listed as -35.46%.
With `CC(=O)N1CCC(c2nn(C)c(=O)n2-c2ccccc2)CC1`, the INHIBITION came to 64.06%.
The value for `Cc1nc(N2CCCCC2)ncc1-c1cc(=O)[nH]c(N2CCCC2)n1` was 17.48%; that for `O=C(NC1CC1)c1cn(C2CCN(c3cc(C4CC4)ncn3)CC2)nn1` was -26.81%.
As for `COc1cccc(S(=O)(=O)NC(=O)COC2CCCC2)c1`, the INHIBITION is recorded as 65.77%.
For the compound `CC(C(=O)NCCOc1ccccc1)n1cncn1` (stereo not drawn), the INHIBITION is 26.76%.
In the case of `Cc1cc(NC(=O)NCc2ccccn2)n(C)n1`, the INHIBITION amounted to 29.11%.
Regarding `CCOC(=O)N1CCN(c2nc(CCN)nc3sc(C)c(C)c23)CC1`, the INHIBITION was 17.89%.
In the case of `CCCc1cc(CNC2CCN(c3cc(C)nc(N)n3)CC2)on1` it was -13.81%.
As to `CCNc1ncc(C)c(-c2cnn(C)c2)n1`, the INHIBITION is given as 8.26%.
In the case of `CCN(Cc1nc(COC)no1)C[C@]1(O)CCCN2CCCC[C@@H]21`, the INHIBITION is 21.67%.
